Records with an inconclusive call do not appear. A number with no mark means an inactive call. The source made the active and inactive calls. Calls come from the whole dose curve; as a rule, active = well fitted cell-killing curve with a large enough effect; inconclusive = small, poorly fitted or top-dose-only effect, or effect the other way; inactive = no such curve, though single readings can be large or run the other way.
Tests used:
[1] = Quantitative High-Throughput drug screen in 47 multiple myeloma cell lines against the NCATS MIPE library collection: L363_DSMZ cell viability assay (AID 1918984); conditions: L363 myeloma viability, CellTiter-Glo ATP luminescence, 48 h; viability (% of control): at 45.8 µM (top of the series); note: nearly all actives have a fitted effect of over 40% in size
Outline: (§1)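 500 cells/well per myeloma line exposed to pinned MIPE 4.0 compounds for 48 h at 37 °C, 5% CO2. Viability read as ATP by CellTiter-Glo luminescence, normalised to DMSO-only (100%) and media-only (0%) wells.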

[2] = Quantitative High-Throughput drug screen in 47 multiple myeloma cell lines against the NCATS MIPE library collection: KMS34_JCRB cell viability assay (AID 1918985); note: nearly all actives have a fitted effect of over 40% in size
Outline: as §1

[3] = Quantitative High-Throughput drug screen in 47 multiple myeloma cell lines against the NCATS MIPE library collection: OCIMY7_PLB cell viability assay (AID 1918987); conditions: OCI-MY7 myeloma viability, CellTiter-Glo ATP, 48 h; viability (% of DMSO): at 45.8 µM (top of the series); note: nearly all actives have a fitted effect of over 65% in size
Outline: as §1

[4] = Quantitative High-Throughput drug screen in 47 multiple myeloma cell lines against the NCATS MIPE library collection: OCIMY5_PLB cell viability assay (AID 1918988); note: nearly all actives have a fitted effect of over 65% in size
Outline: as §1

[5] = Quantitative High-Throughput drug screen in 47 multiple myeloma cell lines against the NCATS MIPE library collection: OPM1_PLB cell viability assay (AID 1918989); note: nearly all actives have a fitted effect of over 40% in size
Outline: as §1

[6] = Quantitative High-Throughput drug screen in 47 multiple myeloma cell lines against the NCATS MIPE library collection: U266_ATCC cell viability assay (AID 1919864); note: nearly all actives have a fitted effect of over 35% in size
Outline: as §1

[7] = Quantitative High-Throughput drug screen in 47 multiple myeloma cell lines against the NCATS MIPE library collection: XG6_PLB cell viability assay (AID 1919865); note: nearly all actives have a fitted effect of over 40% in size
Outline: as §1

[8] = Quantitative High-Throughput drug screen in 47 multiple myeloma cell lines against the NCATS MIPE library collection: VP6_DJ cell viability assay (AID 1919867); note: nearly all actives have a fitted effect of over 40% in size
Outline: as §1

[9] = Quantitative High-Throughput drug screen in 47 multiple myeloma cell lines against the NCATS MIPE library collection: PE2_PLB cell viability assay (AID 1919869); note: nearly all actives have a fitted effect of over 35% in size
Outline: as §1

[10] = Quantitative High-Throughput drug screen in 47 multiple myeloma cell lines against the NCATS MIPE library collection: PCM6_Riken cell viability assay (AID 1919870); note: nearly all actives have a fitted effect of over 30% in size
Outline: as §1

[11] = Quantitative High-Throughput drug screen in 47 multiple myeloma cell lines against the NCATS MIPE library collection: RPMI8226_ATCC cell viability assay (AID 1919871); note: nearly all actives have a fitted effect of over 30% in size
Outline: as §1

[12] = Quantitative High-Throughput drug screen in 47 multiple myeloma cell lines against the NCATS MIPE library collection: OPM2_DSMZ cell viability assay (AID 1919872); note: nearly all actives have a fitted effect of over 30% in size
Outline: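 Luminescent ATP measurement with CellTiter-Glo gives viability, scaled between DMSO-only wells (100%) and media-only wells (0%). Cells, 500 per well, faced library compounds for 48 hours at 37C.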

[13] = Quantitative High-Throughput drug screen in 47 multiple myeloma cell lines against the NCATS MIPE library collection: KMS11_JCRBsus cell viability assay (AID 1919873); note: nearly all actives have a fitted effect of over 50% in size
Outline: as §1

[14] = Quantitative High-Throughput drug screen in 47 multiple myeloma cell lines against the NCATS MIPE library collection: KMS28BM_JCRB cell viability assay (AID 1919874); note: nearly all actives have a fitted effect of over 35% in size
Outline: as §1

[15] = Quantitative High-Throughput drug screen in 47 multiple myeloma cell lines against the NCATS MIPE library collection: XG1_PLB cell viability assay (AID 1919866); note: nearly all actives have a fitted effect of over 35% in size
Outline: as §1

[16] = Quantitative High-Throughput drug screen in 47 multiple myeloma cell lines against the NCATS MIPE library collection: SKMM1_PLB cell viability assay (AID 1919863); conditions: SKMM1 myeloma viability, CellTiter-Glo ATP, 48 h; viability: hits give low values; note: nearly all actives have a fitted effect of over 35% in size
Outline: as §1

[17] = Quantitative High-Throughput drug screen in 47 multiple myeloma cell lines against the NCATS MIPE library collection: UTMC2_PLB cell viability assay (AID 1919868); conditions: CellTiter-Glo ATP luminescence, 48 h; viability (% of DMSO control): at 45.8 µM (top of the series); note: nearly all actives have a fitted effect of over 55% in size
Outline: as §1
Potency is the fitted concentration of half-maximal effect.

| Structure (SMILES) | Potency [1] | Potency [2] | Potency [3] | Potency [4] | Potency [5] | Potency [6] | Potency [7] | Potency [8] | Potency [9] | Potency [10] | Potency [11] | Potency [12] | Potency [13] | Potency [14] | Potency [15] | Potency [16] | viability [16] [%] | Potency [17] |
| --- | --- | --- | --- | --- | --- | --- | --- | --- | --- | --- | --- | --- | --- | --- | --- | --- | --- | --- |
| COc1cc2nc(-c3cc(F)ccc3O)nc(N[C@@H]3CNC[C@@H]3C(C)(C)O)c2cc1OC | 1.87 µM (active) | 16.6 µM (active) | 2.64 µM (active) | 13.2 µM (active) | 3.72 µM (active) | 20.9 µM (active) | 0.935 µM (active) | 5.26 µM (active) | 7.43 µM (active) | 2.96 µM (active) | 23.5 µM (active) | 16.6 µM (active) | 5.26 µM (active) | 4.18 µM (active) | – | – | – | – |
| COc1c(C)cnc(Cn2cnc3c(Cl)nc(N)nc32)c1C | 0.0372 µM (active) | 0.105 µM (active) | 0.0418 µM (active) | 0.0935 µM (active) | 0.148 µM (active) | 0.166 µM (active) | 0.264 µM (active) | 0.148 µM (active) | 0.235 µM (active) | – | – | 0.187 µM (active) | – | – | 0.118 µM (active) | – | – | – |
| CN(C)c1ccc(-c2nc3ncc(Cl)c(N4CCN(CC(=O)Nc5nccs5)CC4)c3[nH]2)cc1 | inactive | 2.96 µM (active) | – | 5.26 µM (active) | 1.87 µM (active) | 2.96 µM (active) | 2.64 µM (active) | – | 1.32 µM (active) | inactive | – | – | – | 2.35 µM (active) | – | 14.8 µM (active) | – | – |
| Fc1ccc(C(c2ccc(F)cc2)N2CCN(CC=Cc3ccccc3)CC2)cc1 | inactive | inactive | 13.2 µM (active) | 14.8 µM (active) | inactive | inactive | 7.43 µM (active) | 8.33 µM (active) | 5.26 µM (active) | 5.9 µM (active) | 16.6 µM (active) | – | – | – | 9.35 µM (active) | – | 107 | inactive |
| CN1CCN(c2ncc(-c3cc(Cl)cc(Cl)c3Cl)c(N)n2)CC1 | 18.7 µM (active) | inactive | 33.2 µM (active) | inactive | inactive | 26.4 µM (active) | 7.43 µM (active) | – | 10.5 µM (active) | – | – | – | inactive | – | 7.43 µM (active) | – | – | inactive |
| CO[C@H]1C=CO[C@@]2(C)Oc3c(C)c(O)c4c(O)c(c(C=NN5CCN(C)CC5)c(O)c4c3C2=O)NC(=O)C(C)=CC=C[C@H](C)[C@H](O)[C@@H](C)[C@@H](O)[C@@H](C)[C@H](OC(C)=O)[C@H]1C | inactive | 2.12 µM (active) | – | 0.598 µM (active) | inactive | – | inactive | – | inactive | inactive | inactive | inactive | – | inactive | inactive | – | – | inactive |
| Cc1cnc(Nc2cccc(CN3CCOCC3)c2)nc1Nc1cccc(S(=O)(=O)NC(C)(C)C)c1 | 5.26 µM (active) | 3.32 µM (active) | 1.05 µM (active) | 3.72 µM (active) | – | inactive | 1.18 µM (active) | 2.96 µM (active) | 1.87 µM (active) | 6.62 µM (active) | – | 9.35 µM (active) | – | – | 1.05 µM (active) | 7.43 µM (active) | – | 1.18 µM (active) |
| CN[C@@H]1CN(c2ccc3c(=O)c(C(=O)O)cn(-c4nccs4)c3n2)C[C@@H]1OC | inactive | 5.12 µM (active) | 5.75 µM (active) | 12.9 µM (active) | 14.4 µM (active) | 8.12 µM (active) | 1.62 µM (active) | – | 1.82 µM (active) | 3.23 µM (active) | 12.9 µM (active) | – | – | – | 7.24 µM (active) | 7.24 µM (active) | – | 1.29 µM (active) |
| C[C@@H]1[C@H](C)CC[C@]2(C(=O)O)CC[C@]3(C)C(=CC[C@@H]4[C@@]5(C)CC[C@H](O)C(C)(C)[C@H]5CC[C@]43C)[C@@H]12 | inactive | 34 µM (active) | – | 1.52 µM (active) | inactive | – | – | – | inactive | 12.1 µM (active) | 27 µM (active) | 42.9 µM (active) | inactive | – | 1.36 µM (active) | 24.1 µM (active) | – | – |
| Nc1ncnc2c1ncn2[C@@H]1O[C@H](CO)[C@@H](O)[C@@H]1O | 1.05 µM (active) | 18.7 µM (active) | – | 16.6 µM (active) | 20.9 µM (active) | 7.43 µM (active) | 2.64 µM (active) | – | 14.8 µM (active) | 1.18 µM (active) | inactive | – | – | 0.935 µM (active) | 0.935 µM (active) | – | 106 | – |
| N=C1SC(=Cc2ccc(-c3ccc4c(c3)C(=O)NC4=O)o2)C(=O)N1c1ccc(Br)cc1 | inactive | 2.64 µM (active) | – | 2.96 µM (active) | – | – | 1.66 µM (active) | – | 2.09 µM (active) | – | 3.32 µM (active) | 2.64 µM (active) | inactive | inactive | 2.35 µM (active) | 3.32 µM (active) | – | – |
